Screening data (PubChem BioAssay)
Compounds with a hit are over-represented: about 8.7% of the library has one in this group of screens.
HP1b binding inh – inhibitors of HP1-beta chromodomain binding to methylated histone tails | AlphaScreen HP1-beta / biotin-H3K9me3 peptide binding | Potency, µM (top dose mostly 114 µM), for the others: top-dose activity change, negative = inhibition, usual class: inhibitors | 390,000 tested, 0.56% active; note: nearly all actives have a fitted effect of over 70% in size
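Compound inhibition of the preformed complex between 50 nM HP1-beta and 50 nM biotinylated H3K9me3 peptide was read by AlphaScreen. Buffer was PBS pH 7.4 with 0.01% Tween-20. Incubations ran 30 min at room temperature, with 10 ug/mL donor/acceptor beads.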
G9a inh – inhibitors of human histone lysine methyltransferase G9a; Q96KQ7; G9a H3K9 monomethylation, AlphaScreen, 2 h; Potency, µM (top dose mostly 102 µM), for the others: at the top dose activity, negative = inhibition, usual class: inhibitors; 350,000 tested, 8.8% active; AID 504332; note: % is set by controls: 0 for no effect and ±100 for the full control effect; nearly all actives have a fitted effect of over 75% in size
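Enzyme 20 nM + cpd, 15 min RT; add b-H3K9 pep 500 nM / SAM 20 uM; 2 h RT; anti-H3K9me1 Ab 0.5 ug/mL + SA donor / anti-rabbit acceptor beads 20 ug/mL each, 10 min; AlphaScreen read.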
Sfp PPTase inh – Sfp phosphopantetheinyl transferase inhibition | AID 1490 | Q9F4F7 | 310,000 tested, 3.5% active | Biochemical Sfp PPTase activity, qHTS | Potency, µM, inactives show largest response in the series, negative = inhibition, actives largely listed as inhibitors;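 note: the enzyme is Sfp with the accession as filed and its product quenches rhodamine fluorescence; 0% = enzyme reaction without inhibitor and -100% = no enzyme wells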
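Fluorescence-quenching assay: 15 nM Sfp-PPTase preincubated 15 min at room temperature with compound, then 5 uM rhodamine-CoA and 12.5 uM BHQ-2-labelled YbbR peptide added. Fluorescence (ex 525/em 598 nm) read at start and after 30 min; difference gives rate.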
JMJD2A Tudor inh – JMJD2A Tudor domain (human) inhibition. O75164. Potency, µM (doses to about 114 µM), for the others: top-dose activity change, negative = inhibition, hits mostly inhibitors. 390,000 tested, 4.4% active. AlphaScreen JMJD2A-Tudor / H3K4me3 peptide binding; note: % is set by controls: 0 for no effect and ±100 for the full control effect; nearly all actives have a fitted effect of over 50% in size
BAZ2B block – BAZ2B (human) inhibition; AlphaScreen BAZ2B-H3K14Ac peptide displacement; Potency, µM (series often up to 114 µM), for inactives: top-dose activity change, negative = inhibition, usual class: inhibitors; 360,000 tested, 4.4% active; AID 504333; note: % is set by controls: 0 for no effect and ±100 for the full control effect; nearly all actives have a fitted effect of over 60% in size
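AlphaScreen displacement of biotin-H3(5-23)K14Ac peptide (50 nM final) from BAZ2B (50 nM final) in PBS pH 7.4, 0.01% Tween-20; complex preformed 30 min RT, then compounds (top 110 uM) 30 min RT, beads 20 min dark.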
12-LOX inh – inhibitors of human 12S-lipoxygenase ALOX12 | P18054 | purified 12hLO, xylenol orange hydroperoxide absorbance | 580,000 tested, 1.1% active | AID 1671190 | Potency, µM (titrated, usually from 108 µM), for inactives: at the highest dose activity change, negative = inhibition, actives largely listed as inhibitors; note: % is set by controls: 0 for no effect and ±100 for the full control effect
Target sequence (P18054 whole entry, looked up): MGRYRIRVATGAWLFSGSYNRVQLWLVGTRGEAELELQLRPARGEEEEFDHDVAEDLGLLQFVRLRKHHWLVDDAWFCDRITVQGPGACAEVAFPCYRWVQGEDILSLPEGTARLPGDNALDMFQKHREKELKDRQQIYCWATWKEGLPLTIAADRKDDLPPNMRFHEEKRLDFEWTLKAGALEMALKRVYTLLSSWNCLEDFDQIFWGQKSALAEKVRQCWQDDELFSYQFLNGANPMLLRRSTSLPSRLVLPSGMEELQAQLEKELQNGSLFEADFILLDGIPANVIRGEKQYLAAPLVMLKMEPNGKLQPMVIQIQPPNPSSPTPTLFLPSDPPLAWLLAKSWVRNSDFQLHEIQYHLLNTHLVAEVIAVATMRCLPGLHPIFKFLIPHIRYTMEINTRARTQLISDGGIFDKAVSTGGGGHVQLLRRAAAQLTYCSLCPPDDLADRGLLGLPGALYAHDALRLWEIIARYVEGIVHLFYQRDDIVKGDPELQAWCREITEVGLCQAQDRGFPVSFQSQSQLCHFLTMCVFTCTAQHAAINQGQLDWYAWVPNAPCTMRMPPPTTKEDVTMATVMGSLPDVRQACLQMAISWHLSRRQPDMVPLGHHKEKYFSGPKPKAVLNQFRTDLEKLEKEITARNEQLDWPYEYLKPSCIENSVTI
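Purified human 12hLO at 150 nM in 25 mM Hepes, 0.01% Triton X-100, pH 7.0, preincubated 15 min at room temperature with compound. Reaction started with 40 uM arachidonic acid, 30 min at room temperature. Hydroperoxide measured by Fe-xylenol orange, 573/405 nm absorbance ratio.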
Numbers without * were called inactive; u = inconclusive; x = no result given; ! = not active in a repeat; [ ] = another dose, or the depositor's remark. Calls come from the whole dose curve; as a rule, active = well fitted curve in the direction sought with a large enough effect; inconclusive = small, poorly fitted or top-dose-only effect, or another doubt; inactive = no such curve, though single readings can be large; an effect the other way counts as inactive or inconclusive. Potency is the fitted concentration of half-maximal effect.

SMILES	HP1b binding inh	G9a inh	Sfp PPTase inh	JMJD2A Tudor inh	BAZ2B block	12-LOX inh
C[C@H]1[C@@H](O)[C@@H](C)\C=C/C=C\C=C/C=C\C=C/C=C\C=C/[C@@H](O[C@H]2O[C@@H](C)[C@@H](O)[C@@H](N)[C@@H]2O)C[C@@H]2O[C@](O)(C[C@@H](O)C[C@@H](O)[C@@H](O)CC[C@@H](O)C[C@@H](O)CC(=O)O[C@H]1C)C[C@@H](O)[C@H]2C(=O)O (stereo in doubt)	x	9%[21.5 µM]	u	x	x	x
COc1ccc(-c2ccc3nnc(CNC(=O)c4cccc5[nH]ccc45)n3n2)cc1	x	x	x	x	x	29%
COc1cc(CN2CCN(Cc3ccc(C)cc3)C(CCO)C2)cc(OC)c1O (centres undefined)	10%	45µM*	0%	-25%	-15%	-4%
O=C1CN(C(=O)COC(=O)CC23CC4CC(CC(C4)C2)C3)c2ccccc2N1	x	x	x	x	x	-22%
CN(C)S(=O)(=O)c1ccc2c(c1)cc(C(=O)NCC1CCCO1)n2C (centres undefined)	x	x	x	x	x	-10%
Cc1ccc2c(c1)c1c(n2CC(O)CNC2CCCC2)CCCC1 (centres undefined)	u	20µM*	-6%	18µM*	45µM*	u
Cc1ccn2c(Nc3ccc4c(c3)OCO4)c(-c3ccc(N(C)C)cc3)nc2c1	-3%	2µM*	x	u	x	u
Cc1ccc(C(=O)CCS(=O)(=O)c2ccc(F)cc2)cc1	44%	32µM*	2%	-18%	-4%	u
COc1ccc(CCC(=O)NNC(=O)Nc2ccc(OC)c(OC)c2)cc1	38%	2%	8%	3%	-1%	273%
O=C(Nc1ccc2c(c1)OCCO2)N1CCC(NS(=O)(=O)c2ccc(Cl)cc2)CC1	x	x	x	x	x	-28%
O=C1NCCCCCCN(Cc2ccncc2)[C@@H]2CN(C(=O)c3cccs3)CC[C@@H]12	x	x	x	x	x	83%
Cn1nnnc1SCC1=C(C(=O)O)N2C(=O)C(NC(=O)C(OC=O)c3ccccc3)C2SC1 (centres undefined)	x	-34%[2.33 µM]	-73%	x	x	x
C/C(=N\Nc1nc(-c2ccccc2)cs1)c1cccs1	-31%	5µM*	56µM*	u	40µM*	45µM*
C/C=C/C=C\C(=O)Nc1cccc(C2=NOC3(C2)C[C@H](C(N)=O)N(C(=O)/C=C/C)C3)c1 (some centres undefined)	u	u	22µM*	79µM*	-4%	-1%
COCCCNC(=S)NNC(=S)Nc1ccc(OC)cc1	u	x	50µM*	1.8µM*	-17%	-36%
CSc1nc(N)c2ncn([C@@H]3O[C@H](COP(=O)(O)OP(=O)(O)O)C(O)[C@H]3O)c2n1 (some centres undefined)	x	9.5µM*	x	x	x	x
Cc1cccc(C(C(=O)N2CCC(CCn3ccnc3C)CC2)N(C)C)c1 (centres undefined)	x	x	x	x	x	94%
CCOCCCn1c(=S)[nH]c2cc(C(=O)N3CCN(c4ccccc4)CC3)ccc2c1=O	52%	25%	5%	-7%	-9%	7%
COc1cccc([C@@H]2Oc3ccc(OC)cc3C(=O)[C@H]2OC(=O)NCc2ccc3c(c2)OCO3)c1	x	45µM*	1%	x	-19%	x
Cc1cccc(NC(=S)NNC(=O)Cc2ccccc2)c1	12%	16µM*	21%	-5%	1%	-5%
COc1cccc(-c2cc(=O)c3cc(NC(=O)c4ccc(N(C)C)cc4)ccc3[nH]2)c1	24%	32µM*	5%	-13%	79µM*	x
O=C(CSc1nc2ccccc2o1)Nc1nc2ccc(Br)cc2s1	55%	45µM*	13%	-21%[11.4 µM]	-17%	74%
COC(=O)CNc1c(-c2ccccn2)nc2ccc(Br)cn12	33%	u	28µM*	-24%	u	0%
CCCCCOc1ccc(/C=C2\Cc3ccccc3C2=O)cc1	x	x	x	x	x	-10%
CCN(/N=C/C=C/c1ccccc1)c1cc(=O)n(C)c(=O)[nH]1	15%	-11%	-28%	-22%	u	-13%
O=C(NC1CCN(c2cc(-c3ccccc3)[nH]n2)CC1)c1ccc2ccccc2n1	x	x	x	x	x	1%
O=C(CCc1ccccc1)Nc1nc2nc(-c3ccccc3)cc(=O)n2[nH]1	22%	u	13%	-31%	5%	0%[57.4 µM]
CCN(CC)S(=O)(=O)c1ccc(Cl)c(NC(=S)NC(=O)C2CCCC2)c1	31%	-1%[59 µM]	x	-30%	3%	16µM*
